Measured values from PubChem BioAssay.
Active and inactive are the calls of the source. Unless noted, no rule for the calls is given here.

Experiments:
[1] = tested on: Wnt5a (protein binding on small-molecule microarray); experiment: small molecules binding Wnt5a protein – biophysical, small-molecule microarray, 635/667 nm fluorescence, primary screen (AID 1142); settings: 635 nm fluorescence, higher = more signal;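 also: fluorescence read at 667 nm with signal to noise per printed feature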
[2] = ATP-based viability of Huh7 replicon cells – cell-based, CellTiter-Glo luminescence, basal, 48 h, cytotoxicity control for HCV replication inhibitor project, primary screen (AID 1143); settings: higher = more signal, called active from +8 up or from −8 down;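 also: Huh7 hepatoma cells carrying a hepatitis C replication reporter with no stimulus; test concentration not given here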
[3] = Pseudomonas biofilm growth suppression – PAO1 strain, BacTiter-Glo luminescence, LB-PBS, primary screen (AID 1144); settings: P. aeruginosa PAO1 biofilm, 12 h, higher = more signal
[4] = basal CRE-LacZ reporter activity in PC12 – cell-based, unstimulated, primary screen (AID 1145); settings: no forskolin, luminescence, 4.5 h, higher = more signal, called active from +8 up or from −8 down
[5] = forskolin-driven CRE-LacZ activity in PC12 – cell-based, CRE-LacZ reporter, forskolin-stimulated, primary screen (AID 1146); settings: luminescence, 4.5 h, higher = more signal, called active from +8 up or from −8 down;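 also: PC12 cells with 6xCRE LacZ reporter stimulated by forskolin 10 µM; beta-galactosidase reporter signal reflecting CREB driven transcription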
[6] = target: Streptavidin (Streptomyces avidinii) (UniProt P22629); experiment: compounds binding control protein streptavidin – biophysical, small-molecule microarray, 635/667 nm fluorescence, artefact control for SMM compound annotation, primary screen (AID 1147); settings: higher = more signal;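 also: signal reflects streptavidin binding to arrayed compounds as a control protein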
Sequence of Streptavidin (Streptomyces avidinii) (P22629 whole entry, looked up): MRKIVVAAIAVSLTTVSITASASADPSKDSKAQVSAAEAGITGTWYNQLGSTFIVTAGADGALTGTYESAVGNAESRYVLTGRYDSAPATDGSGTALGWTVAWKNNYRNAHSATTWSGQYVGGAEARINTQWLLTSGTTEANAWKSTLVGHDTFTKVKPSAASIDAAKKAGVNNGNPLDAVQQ

[7] = probe aInhba binding on compound microarray – biochemical, small-molecule microarray, 635/667 nm fluorescence, primary screen (AID 1148); settings: higher = more signal;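 also: score merges 667nm spot fluorescence with signal-to-noise for antibody binding to printed compounds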
Torsin-1A (Homo sapiens) [8] = target: Torsin-1A (Homo sapiens) (UniProt O14656); experiment: TOR1A wild-type binding on microarray – cell lysate, small-molecule microarray, lysate, 635/667 nm, primary screen (AID 1149); settings: COS7 hTOR1A-WT lysate, 635 nm fluorescence, higher = more signal
Sequence of Torsin-1A (Homo sapiens) (O14656 whole entry, looked up): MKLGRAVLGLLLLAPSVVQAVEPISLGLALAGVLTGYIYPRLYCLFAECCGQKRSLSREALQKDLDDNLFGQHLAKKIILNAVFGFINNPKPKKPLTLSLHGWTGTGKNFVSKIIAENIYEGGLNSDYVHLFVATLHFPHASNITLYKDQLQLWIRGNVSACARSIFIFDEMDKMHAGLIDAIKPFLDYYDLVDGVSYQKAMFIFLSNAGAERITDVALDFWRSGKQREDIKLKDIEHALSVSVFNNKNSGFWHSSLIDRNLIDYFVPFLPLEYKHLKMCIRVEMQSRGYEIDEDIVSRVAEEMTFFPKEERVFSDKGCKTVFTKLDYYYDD

Torsin-1A (Homo sapiens) [9] = target: Torsin-1A (Homo sapiens) (UniProt O14656); experiment: torsin A mutant lysate binding on microarrays – cell lysate, small-molecule microarray, COS7 lysate, 635/667 nm fluorescence, primary screen (AID 1150); settings: COS7 hTOR1A mutant lysate, 635 nm fluorescence, higher = more signal;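 also: score pools 667 nm emission and signal to noise measuring lysate protein binding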
[10] = tested on: Sonic hedgehog protein (Shh); experiment: Sonic hedgehog microarray binding compounds – biochemical, small-molecule microarray, 635/667 nm fluorescence, primary screen (AID 1151); settings: 635 nm fluorescence, higher = more signal;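 also: Shh protein binding to compounds spotted on small-molecule microarray slides; score combines spot fluorescence intensity with signal-to-noise across triplicate slides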

Row | SMILES | composite z-score [1] | z-score [2] | z-score [3] | z-score [4] | z-score [5] | composite z-score [6] | composite z-score [7] | composite z-score (Torsin-1A (Homo sapiens) [8]) | composite z-score (Torsin-1A (Homo sapiens) [9]) | composite z-score [10]
1 | CC1CC/C=C\[C@H]2OC34C=CCN(Cc5ccccc5)C(=O)[C@H]3N(C(CO)C(C)C)C(=O)[C@@H]4C2C(=O)O1 (stereo not given in full) | -0.0818 | -0.0399 (inactive) | 1.09 (inactive) | 2.1 (inactive) | 1.43 (inactive) | -0.854 | -0.0695 | 0.505 | -0.741 | -0.0532
2 | COC(=O)[C@@H]1N=C(c2ccc(OCCCO)cc2)O[C@@H]1c1ccccc1 | -0.508 | -1.64 (inactive) | -1.06 (inactive) | -0.594 (inactive) | -1.38 (inactive) | -0.913 | -0.0762 | 1.01 | 0.695 | -0.703
3 | CS(=O)(=O)CCOC(=O)C1=CC(c2ccc(CO)cc2)=CC(C2CC2)N(Cc2sc3ccccc3c2Cl)C=C1C(=O)OCCS(C)(=O)=O (stereo not given) | -0.0091 | -4.22 (inactive) | -1.49 (inactive) | 1.8 (inactive) | -2.66 (inactive) | 1.95 | 0.0843 | 1.24 | 1.31 | 1.23
4 | [N-]=[N+]=Nc1ccccc1C[C@@]1(C(=O)NCCN2CCOCC2)N=C(c2ccc(OCCCO)cc2)O[C@@H]1c1ccccc1N=[N+]=[N-] | 0.734 | -4.82 (inactive) | 1.52 (inactive) | 0.512 (inactive) | -1.83 (inactive) | 0.425 | 0.518 | 0.801 | -0.283 | 0.201
5 | COc1ccc(CCNC(=O)[C@@]2(Cc3ccccc3I)c3ccccc3C(=O)N(C3CCCCC3)[C@H]2c2ccc(CO)cc2)cc1 | -0.372 | -6.39 (inactive) | -1.43 (inactive) | -0.0243 (inactive) | -1.06 (inactive) | 0.623 | 0.0198 | -0.57 | -0.0979 | -0.193
6 | CO[C@H]1O[C@H](CO)[C@@H](OC(=O)Nc2ccc3c(c2)OCO3)[C@H](OC(=O)Nc2ccc3c(c2)OCO3)[C@@H]1OC(=O)Nc1ccc2c(c1)OCO2 | 0.523 | -2.3 (inactive) | 0.506 (inactive) | 0.643 (inactive) | -1.48 (inactive) | 1.11 | -0.0087 | 0.967 | 1.05 | 0.164
7 | COC(=O)C1=CC(CCCO)=CC(c2ccc(CN3CCCC3)cc2)N(Cc2cccc(OC(F)(F)F)c2)C=C1C(=O)OC (stereo not given) | -0.0146 | -2.24 (inactive) | 1.23 (inactive) | -0.554 (inactive) | -0.727 (inactive) | 0.644 | 0.0769 | 0.648 | 1.18 | -0.136
8 | COCCOC(=O)N1C(=O)[C@@]2(c3cc(C#CC4(O)CCCCCC4)ccc31)[C@H](C(=O)Nc1nc3ccccc3s1)[C@H]1C(=O)O[C@H](c3ccccc3)[C@H](c3ccccc3)N1[C@@H]2c1ccc(O)cc1 | 0.62 | -0.804 (inactive) | -0.374 (inactive) | 0.245 (inactive) | 7.33 (inactive) | 0.857 | 0.117 | 0.878 | 0.753 | 1.52
9 | CCOC(=O)C[C@H]1[C@H](OC(=O)c2cc3ccccc3oc2=O)[C@@H](NC(=O)c2ccc3ccccc3n2)c2cc(OCCCO)ccc2N1C(=O)Cc1ccc(OC)cc1 | 0.155 | -0.593 (inactive) | -1.05 (inactive) | -1.23 (inactive) | -0.74 (inactive) | 0.386 | -0.0136 | -0.262 | -0.0557 | 1.56
10 | COC(=O)[C@@]1(Cc2ccc(F)cc2)[C@H]2c3cc(C(=O)N4CCCC4)n(Cc4ccc(C)c(F)c4F)c3C[C@H]2CN1C(=O)c1ccccc1 | -0.175 | -0.944 (inactive) | -0.298 (inactive) | 1.15 (inactive) | -0.177 (inactive) | -0.286 | 0.12 | -0.259 | -0.407 | -0.472
11 | COc1cc(NN2C(C(O)c3ccco3)C=CC3C(=O)N(C)C(=O)C32)cc(OC)c1OC (stereo not given) | 0.259 | 1.06 (inactive) | 0.184 (inactive) | 0.815 (inactive) | 1.06 (inactive) | 0.536 | 0.288 | 1.27 | 1.04 | 0.0765
12 | COC(=O)[C@@]1(Cc2ccc(OC)cc2)[C@H]2c3cc(C(=O)N(C)C)n(Cc4ccc(OC(F)(F)F)cc4)c3C[C@H]2CN1C(=O)c1ccccc1 | -0.223 | -2.6 (inactive) | 0.043 (inactive) | 4.4 (inactive) | 74 (active) | 0.539 | 0.185 | -0.178 | 0.555 | -0.955
